Assay results: PubChem BioAssay (NCI)
This is part of a sample that, as a whole, favours compounds with a hit. Of some 79,000 tested, about 15% had one in any assay. The source made the active and inactive calls. Rule as the data show it: active = growth inhibition above about 70%; inactive = the rest.

What was measured:
[1] = NCI Yeast Anticancer Drug Screen. Data for the rad50 strain (AID 155);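 also: 0% = growth of vehicle-only cultures of the same strain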; settings: S. cerevisiae rad50 strain growth inhibition, stronger effect = higher value
Procedure, shortened: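 Vehicle-treated cultures provide the reference for the growth inhibition reported for compound-exposed, repair-deficient yeast.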

[2] = NCI Yeast Anticancer Drug Screen. Data for the mec2-1 strain (AID 157); settings: S. cerevisiae mec2-1 strain, stronger effect = higher value
Procedure, shortened: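 Readout is yeast growth inhibition, normalised to vehicle-treated controls, in the mec2-1 strain exposed to compound.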

[3] = NCI Yeast Anticancer Drug Screen. Data for the sgs1 mgt1 strain (AID 161);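 also: 0% = growth of cultures given vehicle only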; settings: S. cerevisiae sgs1 mgt1 strain, stronger effect = higher value
Procedure, shortened: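 Percent growth inhibition was derived by comparing compound-exposed mutant yeast with vehicle-exposed cultures. The strain carries alterations in DNA damage repair.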

[4] = NCI Yeast Anticancer Drug Screen. Data for the cln2 rad14 strain (AID 165);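 also: 0% = growth equal to vehicle treated cultures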; settings: S. cerevisiae cln2 rad14 strain, stronger effect = higher value
Procedure, shortened: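 Relative to vehicle controls, growth inhibition of compound-treated cln2 rad14 yeast was recorded.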

[5] = NCI Yeast Anticancer Drug Screen. Data for the bub3 strain (AID 167); settings: S. cerevisiae bub3 mutant strain, stronger effect = higher value
Procedure, shortened: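 Mutant yeast screening strain plus compound; vehicle-treated cultures serve as the 0% inhibition reference.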

[6] = NCI Yeast Anticancer Drug Screen. Data for the mlh1 rad18 strain (AID 175); settings: S. cerevisiae mlh1 rad18 strain growth inhibition, stronger effect = higher value
Procedure, shortened: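 Test agents were incubated with a yeast strain of defined genotype (DNA damage repair defect). Inhibition of growth was derived by comparison with vehicle-exposed cultures.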

[7] = at 5.0 µM (retest, dose inferred, filed as 0.5)
[8] = at 50.0 µM (retest, dose inferred, filed as 5.0)

Measured: growth inhibition

O=[N+]([O-])c1cc([N+](=O)[O-])c(Cl)s1
active: [1]; [7] 98% | [1]; [8] 99% | [1]; at 50.0 µM 99.5% | [2]; [7] 99% | [2]; [8] 83% | [2]; at 50.0 µM 99.7% | [3]; [7] 99% | [3]; [8] 100% | [3]; at 50.0 µM 99.4% | [4]; [7] 99% | [4]; [8] 98% | [4]; at 50.0 µM 99.3% | [5]; [7] 99% | [5]; [8] 99% | [5]; at 50.0 µM 99.5% | [6]; [7] 99% | [6]; [8] 99% | [6]; at 50.0 µM 99.6%

CCC[CH2][Sn]1([CH2]CCC)[O]C2C(O)OC(CO)C(O)C2[O]1 (stereo not given)
active: [1]; [7] 84% | [1]; [8] 99% | [1]; at 50.0 µM 99% | [2]; [7] 74% | [2]; [8] 99% | [2]; at 50.0 µM 99.3% | [3]; [7] 82% | [3]; [8] 99% | [3]; at 50.0 µM 99% | [4]; [8] 99% | [4]; at 50.0 µM 99% | [5]; [7] 80% | [5]; [8] 99% | [5]; at 50.0 µM 98.7% | [6]; [7] 81% | [6]; [8] 99% | [6]; at 50.0 µM 98.6%
inactive: [4]; [7] 64%

Cc1ccc2c(C)c3ccc4ccccc4c3c[n+]2c1
active: [1]; [7] 74% | [1]; [8] 94% | [1]; at 50.0 µM 71.2% | [2]; [8] 89% | [2]; at 50.0 µM 83.5% | [3]; [7] 87% | [3]; [8] 95% | [3]; at 50.0 µM 85.2% | [4]; [8] 71% | [5]; [8] 88% | [5]; at 50.0 µM 86.5% | [6]; [8] 88% | [6]; at 50.0 µM 72.5%
inactive: [2]; [7] 65% | [4]; [7] 51% | [4]; at 50.0 µM 52.6% | [5]; [7] 69% | [6]; [7] 52%

CC(=O)C(CN1CCOCC1)C(c1ccccc1)c1c(O)c2ccccc2oc1=O (stereo not given)
inactive: [1]; [7] 7% | [1]; at 50.0 µM -1.6% | [2]; [7] 5% | [2]; at 50.0 µM -12.3% | [3]; [7] 3% | [3]; at 50.0 µM 9.4% | [4]; [7] 5% | [4]; at 50.0 µM 0.25% | [5]; [7] 22% | [5]; at 50.0 µM 21.9% | [6]; [7] 6% | [6]; at 50.0 µM -13.5%
active: [1]; [8] 73% | [2]; [8] 75% | [3]; [8] 80% | [4]; [8] 79% | [5]; [8] 83% | [6]; [8] 81%

O=C(CBr)OC1CCCCC1
inactive: [2]; [7] 41% | [2]; at 50.0 µM 69.4% | [3]; [7] 55% | [4]; [7] 24% | [4]; at 50.0 µM 10.9% | [5]; [7] 60% | [6]; [7] 69%
active: [1]; [7] 73% | [1]; [8] 97% | [1]; at 50.0 µM 91% | [2]; [8] 98% | [3]; [8] 98% | [3]; at 50.0 µM 87.4% | [4]; [8] 80% | [5]; [8] 97% | [5]; at 50.0 µM 75.8% | [6]; [8] 98% | [6]; at 50.0 µM 90.4%

C[C@]12CCCC[C@@H]1CC[C@@H]1[C@@H]2C(=O)C[C@@]2(C)[C@H]1CC[C@]2(C)O
inactive: [1]; [7] 6% | [1]; at 50.0 µM 60.4% | [2]; [7] 0% | [3]; [7] 0% | [3]; at 50.0 µM 50.3% | [4]; [7] 0% | [4]; at 50.0 µM 20.6% | [5]; [7] -4% | [5]; at 50.0 µM 53% | [6]; [7] 30%
active: [1]; [8] 97% | [2]; [8] 99% | [2]; at 50.0 µM 99% | [3]; [8] 99% | [4]; [8] 97% | [5]; [8] 80% | [6]; [8] 99% | [6]; at 50.0 µM 98%

O=C(Nc1n[c]([Hg][Cl])[c]([Hg][Cl])s1)OCc1ccccc1
active: [1]; [7] 99% | [1]; [8] 98% | [1]; at 50.0 µM 99% | [2]; [7] 99% | [2]; [8] 99% | [2]; at 50.0 µM 99.5% | [3]; [7] 98% | [3]; [8] 99% | [3]; at 50.0 µM 99.3% | [4]; [8] 99% | [4]; at 50.0 µM 98.9% | [5]; [7] 100% | [5]; [8] 99% | [5]; at 50.0 µM 99.2% | [6]; [7] 99% | [6]; [8] 98% | [6]; at 50.0 µM 98.9%
inactive: [4]; [7] 34%

CCOc1c(Br)cc(/C=C(\C)[N+](=O)[O-])cc1OC
inactive: [1]; [7] 2% | [1]; [8] 7% | [1]; at 50.0 µM 61.9% | [2]; [7] -1% | [2]; [8] 9% | [3]; [7] 6% | [3]; [8] 9% | [4]; [7] -1% | [4]; [8] -3% | [5]; [7] -4% | [5]; [8] 2% | [6]; [7] -5% | [6]; [8] 4%
active: [2]; at 50.0 µM 78.5% | [3]; at 50.0 µM 87.3% | [4]; at 50.0 µM 93.4% | [5]; at 50.0 µM 72.5% | [6]; at 50.0 µM 79.7%

O=C(C[n+]1ccccc1)C1CCc2ccccc2C1 (stereo not given)
inactive: [1]; [7] -3% | [1]; [8] -4% | [1]; at 50.0 µM 9.25% | [2]; [7] 0% | [2]; [8] -2% | [2]; at 50.0 µM 5.7% | [3]; [7] -1% | [3]; [8] 0% | [3]; at 50.0 µM -1.5% | [4]; [7] 0% | [4]; [8] -5% | [4]; at 50.0 µM 39% | [5]; [7] -2% | [5]; [8] -3% | [5]; at 50.0 µM -21.1% | [6]; [7] -6% | [6]; [8] -6% | [6]; at 50.0 µM 3.2%

O=NNc1c[nH]c(=O)[nH]c1=O
inactive: [1]; [7] 1% | [1]; [8] 69% | [2]; [7] 0% | [2]; [8] 14% | [2]; at 50.0 µM 5.85% | [3]; [7] -1% | [3]; [8] 29% | [3]; at 50.0 µM 17.1% | [4]; [7] -5% | [4]; [8] 12% | [4]; at 50.0 µM 4.3% | [5]; [7] -1% | [5]; [8] -12% | [5]; at 50.0 µM 0.3% | [6]; [7] 3% | [6]; [8] 39% | [6]; at 50.0 µM 21.1%
active: [1]; at 50.0 µM 72.6%
